Screens from PubChem BioAssay.
Most compounds without a hit are left out; they make up all but 3.5% or so of the library.
GPR151 ag = activates the human receptor GPR151. Q8TDV0. PathHunter beta-arrestin GPR151 cells, luminescence. activation, % at 11.2 µM. 650,000 tested, 1% active. AID 1508602; in the data active = activation above about 4.9%
MITF inh = blocks human microphthalmia-associated transcription factor; O75030; AlphaScreen MITF homodimerization, bead proximity signal; inhibition, % at 2.6 µM; 650,000 tested, 0.91% active; AID 1259374; in the data active = inhibition above about 50%
FBW7 act = human FBW7 E3 ligase activation, primary screen; Q969H0; AlphaScreen FBW7–phospho-cyclin E peptide binding, activator screen; normalized activity (activation), % at 26.1 µM; 650,000 tested, 0.13% active; in the data active = normalized activity above about 1.9%;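 note: purified mutant Fbw7 with reduced substrate affinity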
Target sequence (Q969H0 whole entry, looked up): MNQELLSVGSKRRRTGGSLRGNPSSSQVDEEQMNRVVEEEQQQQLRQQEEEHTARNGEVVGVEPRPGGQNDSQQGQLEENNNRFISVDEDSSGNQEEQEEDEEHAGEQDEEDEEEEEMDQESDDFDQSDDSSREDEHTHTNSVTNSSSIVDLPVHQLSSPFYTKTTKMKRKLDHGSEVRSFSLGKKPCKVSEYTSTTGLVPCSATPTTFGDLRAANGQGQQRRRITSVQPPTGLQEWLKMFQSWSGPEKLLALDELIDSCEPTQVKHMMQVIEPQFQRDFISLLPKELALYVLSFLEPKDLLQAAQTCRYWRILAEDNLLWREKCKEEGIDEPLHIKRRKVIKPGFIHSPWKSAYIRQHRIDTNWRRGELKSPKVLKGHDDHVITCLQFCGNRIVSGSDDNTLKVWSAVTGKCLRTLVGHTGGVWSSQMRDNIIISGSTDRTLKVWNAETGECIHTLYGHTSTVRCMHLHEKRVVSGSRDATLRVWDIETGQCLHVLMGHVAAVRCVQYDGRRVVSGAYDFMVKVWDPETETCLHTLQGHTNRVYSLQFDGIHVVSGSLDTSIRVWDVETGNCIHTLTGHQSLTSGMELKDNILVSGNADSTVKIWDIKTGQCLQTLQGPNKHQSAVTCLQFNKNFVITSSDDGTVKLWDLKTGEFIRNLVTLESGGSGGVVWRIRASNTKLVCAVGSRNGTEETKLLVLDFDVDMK
TEAD-YAP inh = TEAD-YAP interaction inhibition; 640,000 tested, 1.4% active; HEK-TIYL cells, TEAD-Gal4/YAP UAS-luciferase luminescence; inhibition, % at 9.12 µM; AID 1259422; in the data active = inhibition above about 32%
Each line names hits and unclear results; the compound was inactive in the other large screens.

CC(C)CN(CCNCc1c(C(=O)O)n(C)c2ccccc12)CC(C)C	none
NS(=O)(=O)c1ccc(Nc2nccc(-c3cccc(OCCN4CCCCC4)c3)n2)cc1	TEAD-YAP inh 68
COc1ccc(-c2c(C)oc3cc(OS(C)(=O)=O)ccc3c2=O)cc1OC	TEAD-YAP inh 34
Cc1cc(C(=O)NNC(=O)CNC(=O)CNC(=O)c2ccc(Cl)cc2Cl)c(C)o1	none
CCC1C(c2ccccc2)=NN(C(C)=O)c2nc3c(c(=O)n(C)c(=O)n3C)n21 (centres undefined)	none
Cc1cc2cc3c(N)c(C(=O)Nc4nc(C)c(C)s4)sc3nc2cc1C	FBW7 act 46
O=C1CCCN1CCn1cnc2c(NCCO)nc(N3CCN(c4ccccn4)CC3)nc21	none
CC(C)NC(=O)CNCc1ccc2c(c1)OCO2	none
Cc1ccc(NC(=O)N2CCC(CN3CCC(C)CC3)CC2)cc1	none
Cc1nnc(NC(=O)CSc2ccc(-c3ccc(F)cc3)nn2)s1	none
O=C(O)c1cccc(NC(=O)c2ccc(Oc3ccccc3)cc2)c1	TEAD-YAP inh 93.2
O=C1CCc2ccc(OCc3cn4ccccc4n3)cc21	TEAD-YAP inh 58
CC(C)(C)n1ncc2c(=O)n(CC(=O)OCc3ccccc3)cnc21	TEAD-YAP inh 82
COc1cc(/C=C2\NC(=S)NC2=O)cc(OC)c1O	none
O=C(NNc1ccc(C(F)(F)F)cc1[N+](=O)[O-])c1ccccc1	none
CCOc1ccc(-c2nnc3ccc(SCC(=O)Nc4ccc(OC)cc4)nn23)cc1	none
O=C(N/N=C/c1cc(Cl)ccc1O)c1ccc(F)cc1	TEAD-YAP inh 67
O=C(Nc1cccnc1)C1(c2ccc(I)cc2)CCCC1	none
O=c1oc2ccccc2cc1-c1cn(-c2ccc(F)cc2)c(=S)[nH]1	TEAD-YAP inh 72
Cc1ccc(OCC(=O)NNC(=O)COc2ccc(Br)cc2C)c(C)c1	none
COc1cc(OC)cc(C(=O)Nc2nc(-c3ccc(Br)cc3)cs2)c1	none
CC(=O)N1CCC(N(C(=O)Nc2cccc(Cl)c2C)C(C)C)CC1	none
COc1cc(/C=C(\C#N)C(=O)c2ccc(O)c(O)c2)cc(I)c1O	MITF inh 85
Cc1nc(SCC(=O)Nc2nc3ccccc3s2)c(C#N)c(C)c1C	TEAD-YAP inh 95
O=C(c1cc(Cl)cc(Cl)c1)N1CCN(C(=O)c2cc(Cl)cc(Cl)c2)CC1	none
CC(C)(C)n1nnnc1C(c1ccccc1)N1CCc2ccccc2C1 (centres undefined)	none
CCCCC(=O)N(CCn1cccn1)c1nc2c(F)cccc2s1	none
Oc1c(/C=N/n2cnnc2)sc2ccccc12	TEAD-YAP inh 72
CCCN(CCC)S(=O)(=O)c1ccc(C(=O)Nc2nc3c(s2)CCCC3)cc1	none
COc1ccc(Nc2nc(N3CCCC3)nc3[nH]ncc23)cc1	TEAD-YAP inh 48
CC(C)c1ccc(C(=O)CSc2ncn[nH]2)cc1	TEAD-YAP inh 37
CCN(CC)C(=O)C1CCCN(c2nc(NCCN3CCOCC3)c3ncn(C4CCCCC4)c3n2)C1 (centres undefined)	TEAD-YAP inh 38
Cn1c(Nc2nc(NC3CC3)c3ncn(-c4ccsc4)c3n2)nc2ccccc21	TEAD-YAP inh 59
NC(=O)c1ccsc1NC(=O)c1ccc2c(c1)CCCC2	TEAD-YAP inh 58
O=C(Cc1cn(-c2ccc(Nc3ccc(N4CCOCC4)cc3)nn2)c2ccccc12)NCc1ccccc1	TEAD-YAP inh 48
COc1ccccc1C(=O)NC(=S)NNC(=O)c1ccccc1C	none
O=C(/C=C/c1ccccc1Cl)Nc1cccc(O)c1	TEAD-YAP inh 38
O=C(O)c1ccc(-c2nc3ccccc3s2)s1	none
O=C(Cc1noc2ccccc12)Nc1cccc(-c2ccc(N3CCCC3)nn2)c1	TEAD-YAP inh 48
CCOC(=O)c1[nH]c(C)c(C(=O)Nc2ccc(F)cc2)c1C	none
N#C/C(=C\c1ccc(O)c(O)c1)C(=O)Nc1ccccc1	none
CCc1ccc2nc(N3CCC(C(=O)NC(C)C)CC3)sc2c1	TEAD-YAP inh 40
Fc1cc(-c2nc(Nc3ccc(-n4cnc(-c5ccccn5)c4)cc3)ncc2F)cc(N2CCOCC2)c1	TEAD-YAP inh 54
C=C(C)CN1CCN(c2c(Cl)cccc2NC(=O)c2ccc(Br)o2)CC1	none
CCOc1cc(/C=C(/C#N)C(=O)Nc2ccc(O)cc2)ccc1O	TEAD-YAP inh 50
O=C(c1ccccc1)N1CCN(c2nc(-c3ccccc3)c3cc(Cl)ccc3n2)CC1	FBW7 act 1.9
Clc1ccccc1-c1nc(N2CCOCC2)c2ccccc2n1	FBW7 act 2.6
O=C(NCCOc1ccccc1)c1cc(NCc2ccc3c(c2)OCO3)nc2ccccc12	GPR151 ag 6.1
O=C(O)CSc1nc2ccccc2n1CC(=O)N1CCOCC1	none
COc1ccc(/C=C/C(=O)NCCC2=CCCCC2)cc1	none
Cc1ncc(CO)c(/C=N/NC(=S)Nc2cccc(Cl)c2)c1O	none
NC(=O)c1sc2nc3c(cc2c1N)CCCCC3	TEAD-YAP inh 67.7
CC(C)N(C(=O)c1ccc(-c2nc3ccccc3s2)cc1)C(C)C	TEAD-YAP inh 54.2
O=C(CN1CCC(c2cccnc2)CC1)Nc1nccs1	none
CC(C)CCN1CC[C@@H]2[C@H](CCCN2C(=O)Cc2c[nH]c3ccccc23)C1	none
Cc1nc2c(C(=O)NC3CCC(C)CC3)c[nH]n2c(=O)c1Cl (centres undefined)	none
Cc1ccc(NS(=O)(=O)c2ccc(F)cc2)cc1C	none
COc1cccc(C2CC(c3c(O)cc(C)oc3=O)=NCCS2)c1OC (centres undefined)	TEAD-YAP inh 42
COc1ccc(C(=O)Nc2ncc(Cc3cccc(Cl)c3)s2)cc1OC	TEAD-YAP inh 53
O=C(Cc1ccccc1)Nc1cc(N2C(=O)C3CC=CCC3C2=O)ccc1Cl (centres undefined)	none
O=C(CNC(=O)c1ccc(Oc2ccccc2)cc1)OC1CCOC1=O (centres undefined)	none
O=C(Nc1cccc(O)c1)c1noc2c1CCc1ccccc1-2	TEAD-YAP inh 87
CCc1ccc2nc(N3CCC(C(=O)NC4CCCCC4)CC3)sc2c1	TEAD-YAP inh 70
CCOc1ccc(NC(=O)CCc2c(C)nc3nc(CN)nn3c2C)cc1	none
O=C(NCc1ccccc1)C(=O)NCc1cccnc1	none
COc1ccc(CCNc2cc(N3CCCCC3)ccc2[N+](=O)[O-])cc1OC	TEAD-YAP inh 39
COC(=O)Cc1c(C)c2c(OCC(=O)c3cccc([N+](=O)[O-])c3)cc(C)cc2oc1=O	none
COC(=O)C1=C(C)N=c2s/c(=C\c3c(F)cccc3Cl)c(=O)n2C1c1ccc(OC)cc1 (centres undefined)	none
COc1ccc(-c2cc(C(=O)N/N=C(\C)c3ccc(Cl)cc3)[nH]n2)cc1	none
Clc1ccc(-c2cnc3ccc(NCc4ccc5c(c4)OCO5)nn23)cc1	none
COc1ccc(C(=O)Nc2cccc3ccccc23)cc1Br	none
COc1ccc(-c2csc3ncnc(Cl)c23)cc1OC	TEAD-YAP inh 34
CN(C)CC(C)(O)c1ccc2c(c1)CN(C(=O)c1ccc(Oc3ccccc3)o1)CCO2 (centres undefined)	none
Nc1nccc(-c2ccc3nc(C4COc5ccc(F)cc5C4)[nH]c3c2)n1 (centres undefined)	TEAD-YAP inh 43
